Source: PubChem BioAssay (several laboratories)
Sampled rows, rich in hits. Any-hit rate of the full collection: about 3.1%.
UHRF1 MBD2 ctr: human UHRF1 methylated DNA binding inhibitors. 370,000 compounds, 0.75% hits. inhibition, % at 4.4 µM. UHRF1 binding to methylated oligo, TR-FRET. Q96T88; in the data active = inhibition above about 21%;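 also: UHRF1 SRA domain binding a hemimethylated CpG hairpin DNA probe; 0% = median of test compound wells and 100% = reference inhibitor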
Target sequence (Q96T88 whole entry, looked up, the tested form may be a part): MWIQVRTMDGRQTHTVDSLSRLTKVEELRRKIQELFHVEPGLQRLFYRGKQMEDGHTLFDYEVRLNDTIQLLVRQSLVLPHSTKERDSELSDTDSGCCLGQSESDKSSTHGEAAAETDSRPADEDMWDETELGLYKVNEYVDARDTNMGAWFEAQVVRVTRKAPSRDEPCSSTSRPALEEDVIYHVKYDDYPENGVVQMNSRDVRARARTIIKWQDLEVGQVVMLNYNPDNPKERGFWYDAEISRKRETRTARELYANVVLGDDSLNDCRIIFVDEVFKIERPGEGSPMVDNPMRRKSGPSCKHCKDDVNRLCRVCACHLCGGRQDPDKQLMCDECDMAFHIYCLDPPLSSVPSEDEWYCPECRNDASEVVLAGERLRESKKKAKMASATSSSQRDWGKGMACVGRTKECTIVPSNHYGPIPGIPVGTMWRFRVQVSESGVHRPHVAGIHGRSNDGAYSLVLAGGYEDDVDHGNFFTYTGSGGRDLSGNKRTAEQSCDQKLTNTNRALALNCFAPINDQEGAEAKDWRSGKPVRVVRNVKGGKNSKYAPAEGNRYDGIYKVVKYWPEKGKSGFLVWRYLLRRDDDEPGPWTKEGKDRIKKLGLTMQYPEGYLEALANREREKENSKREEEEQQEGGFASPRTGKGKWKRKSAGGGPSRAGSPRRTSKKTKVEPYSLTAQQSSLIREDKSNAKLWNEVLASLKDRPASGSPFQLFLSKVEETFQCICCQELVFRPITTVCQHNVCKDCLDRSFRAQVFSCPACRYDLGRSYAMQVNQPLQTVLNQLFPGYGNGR
Neddyl block: cullin neddylation inhibition; TR-FRET cullin neddylation, biochemical; calls only at 25 µM; 360,000 compounds, 0.58% hits; AID 651699; in the data active = inhibition above about 36%
proKLK7 act: activators of human kallikrein-7 zymogen; P49862; purified proKLK7, EDANS-DABCYL substrate fluorescence; 100% is mature enzyme control, 0% vehicle; activation, % at 7 µM; 370,000 compounds, 0.9% hits;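 active = activation above the mean of all tested compounds plus 3 SD, computed per campaign excluding outliers beyond control limits, cut at about 13% in these data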
LEDGF integ inh: blocks HIV-1 LEDGF/p75-dependent DNA integration; TR-FRET IN-LEDGF/p75 DNA integration, Eu/Cy5; inhibition, % at 3.7 µM; 370,000 compounds, 0.64% hits; AID 743269;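 active = inhibition above the screen-wide mean plus 3 SD, cut at about 13% in these data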;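 also: signal is the Cy5 over europium emission ratio at 671 and 618 nm; 0% = plate median of compound wells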
MBD2 inh: inhibitors of human MBD2 binding to methylated oligonucleotide; TR-FRET; inhibition, % at 4.4 µM; 370,000 compounds, 0.31% hits; AID 686964; in the data active = inhibition above about 13%
Rin1-Abl PPI inh: inhibitors of human Rin1-Abl protein interaction; P00519+Q13671; TR-FRET Rin1/Abl binding, biochemical; 360,000 compounds, 0.4% hits; AID 588664; inhibition, % at 7.35 µM; in the data active = inhibition above about 5%, passing the limit was not always enough
Neddyl inh conf: cullin neddylation inhibition, confirmation. AID 652217. calls only at 25 µM. shares compounds with Neddyl block. 1,800 compounds, 13% hits. TR-FRET cullin neddylation biochemical assay; in the data active = inhibition above about 40%;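 also: neddylation substrate is the cullin 1 ring ligase complex with SKP2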
Active calls of the source: *; i = inactive; x = no result given; + = active, no number.

SMILES	UHRF1 MBD2 ctr	Neddyl block	proKLK7 act	LEDGF integ inh	MBD2 inh	Rin1-Abl PPI inh	Neddyl inh conf
Cc1ccc(CN2CCN(C3CCCC3)C(CCO)C2)s1 (stereo not drawn)	3	i	0	4	2	-1	x
COC(=O)c1nc2cc3c(cc2c(C)c1C(=O)OC)OCO3	-3	+	0	-3	-2	0	+
NNc1nc2ccccc2c(=O)n1Cc1ccccc1	4	+	0	1	-2	1	i
O=C(NNC1=Nc2ccccc2SC1)c1cccc([N+](=O)[O-])c1	-1	+	0	-2	-2	-1	i
Cc1ccc(-c2nc3cnccn3c2Nc2ccc3c(c2)OCO3)cc1	-1	i	4	-3	6	0	x
O=C(c1ccc2c(c1)OCCCO2)c1cccs1	4	i	0	0	2	-5	x
Cn1nnnc1SCC(=O)N1CCCc2ccccc21	1	i	-1	1	0	1	x
COCCCNC(=O)/C(C#N)=C/c1c(N2CCN(c3ccc(OC)cc3)CC2)nc2c(C)cccn2c1=O	-5	+	2	0	-4	2	i
O=c1cc(Nc2cccc(Br)c2)[nH]c(=O)[nH]1	0	i	-1	1	-3	5	x
O=C(NC1CCCCC1)C(c1ccc(O)c(O)c1)N(C(=O)Cn1nnc2ccccc21)c1cccc(O)c1 (stereo not drawn)	3	i	0	1	1	6	x
COc1ccc(-c2nn(-c3ccccc3)cc2C2CC(c3cccs3)=NN2C(=O)CCCC(=O)O)cc1 (stereo not drawn)	-2	+	1	-2	7	2	i
COc1ccc(C(C)NC(=O)c2ccccc2Br)cc1OC (stereo not drawn)	-1	i	0	-2	-3	2	x
COC(=O)c1c(C(=O)OC)c2cc(C(=O)c3ccccc3)ccn2c1Cl	-1	+	1	-2	-4	-2	i
CCOC(=O)c1c(N)sc(C(O)(C(F)(F)F)C(F)(F)F)c1-c1ccc(OC)cc1OC	25*	i	-1	-5	-3	3	x
CCN(CC)C(=O)CSc1ncccc1-c1nc2ccccc2[nH]1	3	+	1	4	-1	3	i
O=C(Nc1cc(S(=O)(=O)N2CCCCC2)ccc1O)c1ccccc1NS(=O)(=O)c1ccc(F)c(F)c1	1	+	1	2	3	-1	i
Cc1cccc(-n2ncc3c(NCCCO)ncnc32)c1	-1	+	0	6	0	3	i
CC1(C)C2CCC1(C)C(NC(=O)/C=C/c1ccccc1)C2 (stereo not drawn)	25*	i	1	-2	-5	0	x
CCCCC(=O)N(C)c1c(CC)nc2c(OCc3cc(Cl)cc(Cl)c3)cccn12	0	i	0	-3	-5	1	x
COc1ccc(C2C(C#N)=C(N)Oc3cc(O)ccc32)cc1Cl (stereo not drawn)	2	+	1	-4	0	0	i
N=c1c(S(=O)(=O)c2ccccc2)cc2c(=O)n3ccccc3nc2n1CCCN1CCOCC1	-4	+	3	2	-3	-6	i
Cc1nn(-c2ccccc2)c2nc3c(cc12)C(=O)CCC3	-1	+	1	1	3	2	i
O=C(Nc1ccc(F)cc1)C(CCc1ccccc1)N1CCN(C(=O)c2ccco2)CC1 (stereo not drawn)	-1	i	0	-3	4	x	x
Cc1cccc(NC(=O)Nc2ccccc2C(=O)N2CCCC2)c1	0	x	0	1	1	x	x
Cc1cccc(C)c1NC(=O)C(C1CC1)n1c(=O)c(-c2ccccc2)nc2ccccc21 (stereo not drawn)	2	+	-3	-3	-4	x	+
COc1ccc(C(=O)NC(=S)NNC(=O)[C@H]2C[C@@H]2c2ccccc2)cc1OC	-5	+	0	3	1	1	i
COc1ccccc1N1CCN(CC(O)c2ccc3cc[nH]c3c2)CC1 (stereo not drawn)	-1	+	1	-1	-2	0	i
COc1ccc(CCNC(=O)CC2Nc3cc(C)c(C)cc3NC2=O)cc1OC (stereo not drawn)	0	+	3	-5	2	-3	i
COc1cc(/C=N\NC(=O)c2ccc(-c3ccccc3)cc2)cc(Br)c1O	3	+	0	1	1	-7	i
